Reference: PubChem BioAssay (NCATS)
Inconclusive results are not listed. Unmarked numbers belong to inactive results. Active and inactive are the calls of the source. Calls come from the whole dose curve; as a rule, active = well fitted curve in the direction sought with a large enough effect; inconclusive = small, poorly fitted or top-dose-only effect, or another doubt; inactive = no such curve, though single readings can be large; an effect the other way counts as inactive or inconclusive. Starred links: 1 amine or outer side, 2 acyl side, 3 side chain; linkers in the order of their positions; H or OH if unused. Positions of bridges follow the written chain, without caps; N, C: chain ends. Non-standard residues stand in square brackets, D forms with d. Residues, ends and D or L forms follow the SMILES beside them. ξ: configuration not given here. *: point of attachment. X3 = C[C@@H](Oc1ccc([C@H](N[*:1])C(=O)[*:2])cc1)[C@]1(/C=C\C(=O)[*:3])CO1; d(aIle) = CC[C@H](C)[C@@H](N)C(=O)O; X2 = CC(C)[C@@H](O)C(C)C(=O)*; ξNMeF = CNC(Cc1ccccc1)C(=O)O; ξT = CC(O)C(N)C(=O)O; ξS = NC(CO)C(=O)O

Columns and labels:
[1] = tested on: NAD(P)H diaphorase (Clostridium kluyveri); assay: Diaphorse counterscreen qHTS: Assay Interference Panel against the NCATS CANVASS Library (AID 1347362)
Procedure, shortened: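 Clostridium kluyveri diaphorase in PBS + 0.01% Tween-20 preincubated 15 min with compounds. Resazurin and NADH then added for 5 min at room temperature in the dark; resorufin fluorescence read (ex 525, em 598).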

[2] = KB-8-5-11 Cancer Cell Toxicity qHTS against the NCATS CANVASS Library (AID 1347364)
Procedure, shortened: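 Viability read as CellTiter-Glo luminescence after 72 h at 37 °C, 5% CO2. 11-point compound series on 500 KB-8-5-11 cells/well in DMEM/10% FBS. Follow-up plating included 1 uM tariquidar in the medium.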

[3] = KB-3-1 Cancer Cell Toxicity qHTS against the NCATS CANVASS Library (AID 1347366)
Procedure, shortened: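 Luminescence from CellTiter-Glo (10 min, room temperature) measured KB-3-1 viability after 72 hr compound exposure at 37C. Cells were seeded at 500/well and tested in an 11-point series.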

[4] = qHTS for Hypoxia signaling pathway (HIF-1) antagonists against the NCATS CANVASS Library (AID 1347374)
Procedure, shortened: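 Antagonism scored as loss of CoCl2-driven (60 uM stock added) HRE beta-lactamase signal, read by CCF4 FRET at 460/530 nm. Compounds were tested in an 11-point series on ME-180 reporter cells for 17 hrs at 37C, with parallel CellTiter-Glo cytotoxicity.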

[5] = qHTS assay for small molecule disruptors of mitochondrial membrane potential screened against the NCATS CANVASS Library (AID 1347389)
Procedure, shortened: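 Mitochondrial membrane potential in HepG2: 1 h compound treatment (11-point concentration series), 30 min m-MPI dye at 37C, then dual fluorescence of J-aggregates (ex 540/em 590) and monomers (ex 490/em 535); lower red/green ratio indicates depolarization.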

[6] = qHTS for inhibitors of Wild type Zika virus screened against the NCATS CANVASS Library (AID 1347396)
Procedure, shortened: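 Using ATP-based luminescence (CellTiter Glo), this screen scores rescue of Vero 766 cells from wild-type Zika killing at 72 h post-infection. Compounds are tested in a concentration series.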

[7] = HEK-293 Cancer Cell Toxicity qHTS against the NCATS CANVASS Library (AID 1347355)
Procedure, shortened: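 Toxicity was measured as CellTiter-Glo luminescence after 72 h exposure to an 11-point compound series. Compound was added to 1000 cells/well 4 h after seeding.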

[8] = qHTS for Inflammasome Signaling Inhibitors: IL-1-beta AlphaLISA screen against the NCATS CANVASS Library (AID 1347379)
Procedure, shortened: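 Secreted IL-1B from human THP-1 cells quantified by AlphaLISA 16 hr after compound addition (final up to 57.5 uM). A 1 hr compound pretreatment preceded inflammasome activation with 250 ng/mL LPS plus 1.25 mM ATP (final).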

[9] = Viability qHTS for inhibitors of the SERCaMP assay screened against the NCATS CANVASS Library (AID 1347400)
Procedure, shortened: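 CellTiter-Glo luminescence measured cytotoxicity after 48 h at 37C of compound treatment (11-point series). Cells were SH-SY5Y-GLuc SERCaMP MJH297 derivatives, seeded at 1000 per well 4 h beforehand.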

[10] = qHTS to identify inhibitors of the type 1 interferon - major histocompatibility complex class I in skeletal muscle: primary screen against the NCATS Mechanism Interrogation Plate v5.0 (MIPE) Libary (AID 1347411)
Procedure, shortened: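 Luminescence from CRISPR HiBit-tagged endogenous HLA-B in human myoblasts reported MHC class I level after 24 h of IFN-beta (4 ng/ml) plus compound. Compounds ran as 11-point 1:3 series, top 46 uM final.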

[11] = target: Phospholipid hydroperoxide glutathione peroxidase GPX4 (Homo sapiens) (UniProt P36969); assay: Primary qHTS Assay for Inhibitors of Recombinant Selenoprotein Glutathione Peroxidase 4 (GPX4) (AID 1845192)
Procedure, shortened: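 Steps: GPX4 plus compound, 30 min RT; add GR/GSH/NADPH master mix; start with cumene hydroperoxide; read 340/450 nm fluorescence at 0 and 15 min. Finals were 200 nM GPX4, 1 mM GSH, 0.5 mM CHP, 0.5 mM NADPH, 100 nM GR.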

Phospholipid hydroperoxide glutathione peroxidase GPX4 (Homo sapiens), sequence (P36969 whole entry, looked up): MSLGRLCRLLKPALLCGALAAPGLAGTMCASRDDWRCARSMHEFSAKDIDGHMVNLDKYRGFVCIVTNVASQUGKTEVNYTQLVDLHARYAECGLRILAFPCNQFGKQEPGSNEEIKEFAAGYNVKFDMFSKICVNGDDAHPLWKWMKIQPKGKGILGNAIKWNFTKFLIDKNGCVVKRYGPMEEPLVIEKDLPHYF

SMILES: CC[C@]12C=CCN3CC[C@]4(C(=C(C(=O)OC)C1)Nc1ccccc14)[C@@H]32
- Potency [1]: inactive
- Potency [2]: inactive
- Potency [3]: inactive
- Potency [4]: inactive
- Potency [5]: inactive
- Potency [6]: inactive

SMILES: CO[C@H]1C[C@H](O[C@H]2[C@@H](O)C[C@H](O[C@H]3CC[C@]4(C=O)[C@H]5CC[C@]6(C)C(C7=CC(=O)OC7)CC[C@]6(O)[C@@H]5CC[C@]4(O)C3)O[C@@H]2C)O[C@H](C)[C@H]1O[C@H]1C[C@@H](OC)[C@@H](O[C@@H]2O[C@H](CO)[C@@H](O)[C@H](O)[C@H]2O)[C@@H](C)O1 (stereo partly drawn)
- Potency [7]: 118 nM (active)
- Potency [1]: inactive
- Potency [2]: 166 nM (active)
- Potency [3]: 187 nM (active)
- Potency [4]: 118 nM (active)
- Potency [8]: 1530 nM (active)
- Potency [5]: inactive
- Potency [6]: inactive
- Potency [9]: 135 nM (active)

SMILES: c1ccc2nc3c(cc2c1)[nH]c1ccccc13
- Potency [7]: inactive
- Potency [1]: inactive
- Potency [2]: inactive
- Potency [3]: inactive
- Potency [4]: inactive
- Potency [8]: inactive
- Potency [5]: 16600 nM (active)
- Potency [6]: inactive
- Potency [9]: inactive

SMILES: C=CC(C)(C)[C@@]12C[C@H]3C(=O)N/C(=C\c4cnc[nH]4)C(=O)N3[C@@H]1Nc1ccccc12
- Potency [7]: inactive
- Potency [1]: inactive
- Potency [2]: inactive
- Potency [3]: inactive
- Potency [4]: inactive
- Potency [8]: inactive
- Potency [5]: inactive
- Potency [6]: inactive
- Potency [9]: inactive

SMILES: CC[C@H](C)[C@H]1NC(=O)[C@@H](NC(=O)C(C)[C@H](O)C(C)C)[C@@H](C)OC(=O)C2COC(=O)CNC(=O)/C=C\[C@]3(CO3)[C@@H](C)Oc3ccc(cc3)[C@H](NC1=O)C(=O)N(C)C(Cc1ccccc1)C(=O)NC(C(C)O)C(=O)N2 (stereo partly drawn) (X2-T[d(aIle)][X3][ξNMeF][ξT][ξS]; ester 1-C; linker 3-6 via G)
- Potency [7]: inactive
- Potency [1]: inactive
- Potency [2]: inactive
- Potency [3]: inactive
- Potency [4]: inactive
- Potency [8]: inactive
- Potency [5]: inactive
- Potency [6]: inactive
- Potency [9]: inactive

SMILES: C=C[C@H]1CN2CCC1C[C@@H]2[C@@H](O)c1ccnc2ccccc12 (stereo partly drawn)
- Potency [10]: inactive

SMILES: COc1cc(C)[nH]c(=O)c1CNC(=O)c1c(C)n([C@H](C)C2CCN(CC(F)(F)F)CC2)c2ccccc12
- Potency [10]: inactive
- Potency [11]: inactive

SMILES: O=C(CBr)N1CC([N+](=O)[O-])([N+](=O)[O-])C1
- Potency [10]: inactive
- Potency [11]: inactive

SMILES: C[C@]12COC(=O)C[C@@H]1CC[C@@H]1[C@@H]2CC[C@@]2(C)[C@H]1CC[C@]2(C)O
- Potency [10]: inactive
- Potency [11]: inactive

SMILES: COC12C(COC(N)=O)C3=C(C(=O)C(C)=C(N)C3=O)N1CC1C2N1C (stereo not drawn)
- Potency [10]: inactive
- Potency [11]: inactive

SMILES: CC(C)[C@]12O[C@H]1[C@@H]1O[C@@]13[C@@]1(C)CCC4=C(COC4=O)[C@@H]1C[C@@H]1O[C@@]13C2=O
- Potency [10]: 131 nM (active)
- Potency [11]: inactive

SMILES: C[C@@H](C1CC[C@@]2(O)C3=CC(=O)[C@@H]4C[C@@H](O)[C@@H](O)C[C@]4(C)[C@H]3CC[C@]12C)[C@H](O)CCC(C)(C)O (stereo partly drawn)
- Potency [10]: inactive
- Potency [11]: inactive

SMILES: CO[C@H]1CCC(O[C@H]2C[C@H]([C@]3(C)CC[C@]4(C[C@H](O)[C@@H](C)[C@@H]([C@@H](C)/C=C(\C)C(=O)[C@H](C)C[C@H](C)C(=O)O)O4)O3)O[C@]3(O[C@@H]([C@H]4O[C@@](O)(CO)[C@H](C)C[C@@H]4C)C[C@@H]3C)[C@@H]2C)O[C@@H]1C (stereo partly drawn)
- Potency [11]: inactive

SMILES: CC(C)(O)/C=C\C(=O)[C@](C)(O)[C@H]1[C@H](O)C[C@]2(C)[C@@H]3CC=C4[C@@H](C=C(O)C(=O)C4(C)C)[C@]3(C)C(=O)C[C@@]12C
- Potency [10]: 3300 nM (active)
- Potency [11]: inactive
